Experimental findings from PubChem BioAssay (EPA / NIEHS) are described below.

The source made the active and inactive calls. The calls were made as follows: active = hit-call score of the fitted dose curve at least 0.9, where 1 is the maximum; inactive = score below 0.9.

Read-out in experiment [1]: Tissue plasminogen activator (tPA), PLAT (gene 5327)
In words: BSK_BE3C_tPA: BioMAP Diversity Plus: BE3C Assay for Tissue plasminogen activator (tPA) Biomarker Activity (AID 2283041).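 Also: tPA level quantified by ELISA one day after compound addition.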 As to conditions: primary human bronchial epithelial cells; actives raise or lower the signal. The method in brief: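 Using human lung primary bronchial epithelial cells, tPA was measured by ELISA 24 h after dosing; data fitted relative to DMSO.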

Read-out in experiment [2]: Interleukin-8 (IL8), CXCL8 (gene 3576)
As to the kind of experiment: BSK_CASM3C_IL8: BioMAP Diversity Plus: CASM3C Assay for Interleukin-8 (IL8) Biomarker Activity (AID 2283042).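 Also: IL-8 protein level quantified by ELISA.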 As to conditions: primary human coronary artery smooth muscle cells; actives raise or lower the signal.

Read-out in experiment [3]: Human Leukocyte Antigen - DR isotype (HLADR), HLA-DRA (gene 3122)
In words: BSK_CASM3C_HLADR: BioMAP Diversity Plus: CASM3C Assay for Human Leukocyte Antigen - DR isotype (HLADR) Biomarker Activity (AID 2283043).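 Also: cell-surface HLA-DR protein level quantified by ELISA.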 The note with it: primary human coronary artery smooth muscle cells; actives raise or lower the signal.

Read-out in experiment [4]: Macrophage colony-stimulating factor (MCSF), CSF1 (gene 1435)
As to the kind of experiment: BSK_CASM3C_MCSF: BioMAP Diversity Plus: CASM3C Assay for Macrophage colony-stimulating factor (MCSF) Biomarker Activity (AID 2283044).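 Also: M-CSF protein amount quantified by ELISA after 24 h exposure.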 The note with it: primary human coronary artery smooth muscle cells; actives raise or lower the signal.

Read-out in experiment [5]: Low-density lipoprotein receptor (LDLR), LDLR (gene 3949)
As to the kind of experiment: BSK_CASM3C_LDLR: BioMAP Diversity Plus: CASM3C Assay for Low-density lipoprotein receptor (LDLR) Biomarker Activity (AID 2283045).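 Also: LDLR protein level on the cell surface quantified by ELISA.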 As to conditions: primary human coronary artery smooth muscle cells; actives raise or lower the signal.

Read-out in experiment [6]: Monocyte Chemoattractant Protein-1 (MCP1), CCL2 (gene 6347)
As to the kind of experiment: BSK_CASM3C_MCP1: BioMAP Diversity Plus: CASM3C Assay for Monocyte Chemoattractant Protein-1 (MCP1) Biomarker Activity (AID 2283046).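 Also: MCP-1 level quantified by ELISA 24 h after dosing.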 The note with it: primary human coronary artery smooth muscle cells; actives raise or lower the signal.

Experiment [7] in a line: BSK_CASM3C_Proliferation: Cell Proliferation Assessment in the BioMAP Diversity Plus: CASM3C Assay (AID 2283047).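 Also: sulforhodamine B total protein stain as relative cell number at 560 nm; sub-confluent cells exposed 48 h before staining; fitted both ways against DMSO so gain or loss of cell number.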 As to conditions: primary human coronary artery smooth muscle cells.
Read-out in experiment [8]: Monokine induced gamma interferon (MIG), CXCL9 (gene 4283)
In words: BSK_CASM3C_MIG: BioMAP Diversity Plus: CASM3C Assay for Monokine induced gamma interferon (MIG) Biomarker Activity (AID 2283048).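 Also: MIG protein level measured by ELISA.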 As to conditions: primary human coronary artery smooth muscle cells; actives raise or lower the signal.

Read-out in experiment [9]: serum amyloid A (SAA), SAA1 (gene 6288)
As to the kind of experiment: BSK_CASM3C_SAA: BioMAP Diversity Plus: CASM3C Assay for serum amyloid A (SAA) Biomarker Activity (AID 2283049).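 Also: SAA protein level quantified by ELISA.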 As to conditions: primary human coronary artery smooth muscle cells; actives raise or lower the signal.

The nature of experiment [10]: BSK_CASM3C_SRB: Viability Assessment in the BioMAP Diversity Plus: CASM3C Assay (AID 2283050).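 Also: total protein by SRB staining as cytotoxicity measure in parallel cultures; cells exposed to compound for 24 h.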 As to conditions: primary human coronary artery smooth muscle cells.
Read-out in experiment [11]: Thrombomodulin, THBD (gene 7056)
As to the kind of experiment: BSK_CASM3C_Thrombomodulin: BioMAP Diversity Plus: CASM3C Assay for Thrombomodulin Biomarker Activity (AID 2283051).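 Also: thrombomodulin protein level measured by ELISA 24 h after dosing.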 As to conditions: primary human coronary artery smooth muscle cells; actives raise or lower the signal.

Read-out in experiment [12]: Tissue Factor, F3 (gene 2152)
In words: BSK_CASM3C_TissueFactor: BioMAP Diversity Plus: CASM3C Assay for Tissue Factor Biomarker Activity (AID 2283052).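 Also: cell surface tissue factor protein level read by ELISA.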 The note with it: primary human coronary artery smooth muscle cells; actives raise or lower the signal.

Read-out in experiment [13]: Interferon-gamma inducible Protein 10 (IP10), CXCL10 (gene 3627)
In words: BSK_hDFCGF_IP10: BioMAP Diversity Plus: hDFCGF Assay for Interferon-gamma inducible Protein 10 (IP10) Biomarker Activity (AID 2283053). The note with it: primary human foreskin fibroblasts; actives raise or lower the signal. The method in brief: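 Chemical-treated human skin fibroblasts (primary) were sampled at 24 h for IP-10 by ELISA. Both increases and decreases relative to DMSO were scored.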

Read-out in experiment [14]: Urokinase-type plasminogen activator receptor (uPAR), PLAUR (gene 5329)
As to the kind of experiment: BSK_CASM3C_uPAR: BioMAP Diversity Plus: CASM3C Assay for Urokinase-type plasminogen activator receptor (uPAR) Biomarker Activity (AID 2283054).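 Also: cell-surface uPAR protein level quantified by ELISA.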 As to conditions: primary human coronary artery smooth muscle cells; actives raise or lower the signal.

Read-out in experiment [15]: Vascular cell adhesion molecule 1 (VCAM1), VCAM1 (gene 7412)
As to the kind of experiment: BSK_CASM3C_VCAM1: BioMAP Diversity Plus: CASM3C Assay for Vascular cell adhesion molecule 1 (VCAM1) Biomarker Activity (AID 2283055).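 Also: VCAM-1 protein level quantified by ELISA on the cells.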 The note with it: primary human coronary artery smooth muscle cells; actives raise or lower the signal.

Read-out in experiment [16]: Collagen III, COL3A1 (gene 1281)
As to the kind of experiment: BSK_hDFCGF_CollagenIII: BioMAP Diversity Plus: hDFCGF Assay for Collagen III Biomarker Activity (AID 2283056). The note with it: primary human foreskin fibroblasts; actives raise or lower the signal. The method in brief: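 Cells: human foreskin fibroblasts, primary. Dosing followed by 24 h incubation, then ELISA for collagen III. Both increases and decreases scored relative to DMSO.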

Read-out in experiment [17]: Epidermal growth factor receptor (EGFR), EGFR (gene 1956)
In words: BSK_hDFCGF_EGFR: BioMAP Diversity Plus: hDFCGF Assay for Epidermal growth factor receptor (EGFR) Biomarker Activity (AID 2283057). The note with it: primary human foreskin fibroblasts; actives raise or lower the signal. In a few lines:
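Cell-based multiplexed assay in primary human foreskin fibroblasts. EGFR is read by ELISA 24 h after treatment and compared with DMSO controls.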

Read-out in experiment [18]: Interleukin-8 (IL8), CXCL8 (gene 3576)
As to the kind of experiment: BSK_hDFCGF_IL8: BioMAP Diversity Plus: hDFCGF Assay for Interleukin-8 (IL8) Biomarker Activity (AID 2283058). As to conditions: primary human foreskin fibroblasts; actives raise or lower the signal. In a few lines:
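IL-8 levels from compound-treated primary human fibroblasts were read by ELISA at 24 h, with DMSO serving as baseline for bidirectional fitting.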

Experiment [19] is described as follows: BSK_hDFCGF_Proliferation: Cell Proliferation Assessment in the BioMAP Diversity Plus: hDFCGF Assay (AID 2283059).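 Also: curves fitted for both rise and fall of signal versus DMSO baseline.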 The note with it: primary human foreskin fibroblasts. The method in brief:
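Sub-confluent human foreskin fibroblast cultures receive test chemical […]. Relative cell number is quantified by sulforhodamine B staining (0.1%, after 10% TCA fixation) at 560 nm, with bidirectional fitting referenced to DMSO.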

Read-out in experiment [20]: Macrophage colony-stimulating factor (MCSF), CSF1 (gene 1435)
In words: BSK_hDFCGF_MCSF: BioMAP Diversity Plus: hDFCGF Assay for Macrophage colony-stimulating factor (MCSF) Biomarker Activity (AID 2283060). As to conditions: primary human foreskin fibroblasts; actives raise or lower the signal. In a few lines: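 M-CSF levels, determined by ELISA, are taken at 24 h after dosing human skin fibroblasts. Responses in either direction are fitted with DMSO serving as the baseline.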

Take `Cc1ccccc1CO[C@@H]1C[C@@]2(C(C)C)CC[C@]1(C)O2`: the outcome in experiment [1], in experiment [2], in experiment [3], in experiment [4], in experiment [5] and in [6] was inactive. The result in experiment [7], in experiment [8], in [9], in experiment [10], in experiment [11] and in experiment [12] was inactive. Also, the result in experiment [13], in experiment [14], in experiment [15], in experiment [16], in experiment [17] and in experiment [18] was inactive. Also, the result in [19] and in experiment [20] was inactive.
By AC50 is commonly meant the concentration at which the activity in the assay is half-maximal. Consider `Clc1ccc(C(c2ccccc2Cl)C(Cl)(Cl)Cl)cc1` (configuration not stated), for which the result in [1], in experiment [2], in experiment [8], in experiment [12] and in experiment [17] was inactive. In addition, the concentration at half-maximal activity (AC50) in experiment [3] is 17.6 µM (active); in [4] it was 13.8 µM (active); in experiment [5] it was 14.3 µM (active); in experiment [6] it was 23.7 µM (active); in [7] it was 20.1 µM (active); in experiment [10] it was 22.8 µM (active). Further, the AC50 in experiment [11] was 19.6 µM (active); in experiment [13], 7.73 µM (active); in experiment [14], 25.6 µM (active); in experiment [15] it was 11.7 µM (active); in experiment [16], 6.51 µM (active); in experiment [18] it was 10.8 µM (active). For the same molecule, the AC50 in [19] was 6.94 µM (active); in experiment [20], 8.37 µM (active).
Turning to `CCC(=O)O[C@H]1CC[C@H]2[C@@H]3CCC4=CC(=O)CC[C@]4(C)[C@H]3CC[C@]12C`, the outcome in experiment [1], in experiment [2], in [3], in experiment [4], in [5] and in experiment [6] was inactive. The outcome in experiment [8], in experiment [9], in experiment [10], in experiment [11], in experiment [12] and in experiment [14] was inactive. Also, the result in experiment [15] and in experiment [17] was inactive. The AC50 in experiment [7] is 20 µM (active); in experiment [18], 38.2 µM (active); in experiment [19], 30.6 µM (active); in experiment [20], 31.3 µM (active).
`CCC(C)(c1ccc(O)cc1)c1ccc(O)cc1`: the outcome in [1], in experiment [2], in experiment [3], in experiment [4], in [5] and in experiment [6] was inactive. Further, the result in experiment [8], in [9], in [10], in [12], in experiment [14] and in experiment [15] was inactive. Further, the result in experiment [17], in [18] and in experiment [20] was inactive. For the same molecule, the AC50 in experiment [7] is 25.5 µM (active); in [11], 26.5 µM (active); in experiment [13], 30.1 µM (active); in experiment [16], 20 µM (active); in experiment [19], 30.4 µM (active).
As for `CN(C)c1nc(=O)n(C2CCCCC2)c(=O)n1C`, the result in experiment [1], in experiment [2], in [3], in [4], in experiment [5] and in [6] was inactive. The result in experiment [7], in experiment [8], in experiment [9], in experiment [10], in [11] and in experiment [12] was inactive. For the same molecule, the outcome in [13], in experiment [14], in experiment [15], in experiment [16], in experiment [17] and in experiment [18] was inactive. The result in [19] and in experiment [20] was inactive.
For `C1CC2OC2CC1C1CO1` (configuration not stated), the result in experiment [1], in experiment [2], in [3], in experiment [4], in experiment [5] and in [6] was inactive. Further, the outcome in experiment [7], in experiment [8], in [9], in experiment [10], in experiment [11] and in experiment [12] was inactive. In addition, the result in experiment [13], in [14], in [15], in experiment [16], in experiment [17] and in experiment [18] was inactive. The outcome in experiment [19] and in experiment [20] was inactive.
